# In the library only some 1.5% were active in any assay of this set; here they are far more common.
# TrxR1 inh – inhibitors of rat thioredoxin reductase 1. 390,000 compounds, 1% hits. Potency, µM (titrated, usually from 114 µM), inactives show top-dose activity change, negative = inhibition, usual class: inhibitors. recombinant rTrxR1, NADPH fluorescence consumption, selenite substrate. O89049; note: potency is the fitted concentration of half-maximal effect; nearly all actives have a fitted effect of over 65% in size
#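 Rat TrxR1 (90 nM in the dispensed reagent) was pre-reduced with 400 uM NADPH for 5 min at room temperature, then incubated with compound for 15 min. After 400 uM selenite was added, NADPH fluorescence (Ex 340/Em 450 nm) was followed for 8 min.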
# GALK inh – blocks human galactokinase activity; Potency, µM (titrated, usually from 57.5 µM), inactives show at the top dose activity change, negative = inhibition, usual class: inhibitors; 270,000 compounds, 0.007% hits; Purified GALK, Kinase-Glo residual ATP luminescence; note: potency is the fitted concentration of half-maximal effect
#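 Kinase-Glo Plus luminescence measured ATP left after a 1 h room-temperature reaction. The reaction used 5 nM GALK, 100 uM galactose and 35 uM ATP at pH 8.0 (20 mM HEPES, 5 mM MgCl2, 60 mM NaCl, 1 mM DTT, 0.01% BSA).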
# TrxR1 substrate – substrates of rat thioredoxin reductase 1 | Potency, µM (top dose mostly 114 µM), for inactives: at the top dose activity change, negative = substrate turnover | 390,000 compounds, 0.01% hits | AID 588456 | purified TrxR1 substrate turnover, NADPH consumption readout; note: potency is the fitted concentration of half-maximal effect; nearly all actives have a fitted effect of over 50% in size
#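 Rat TrxR1, dispensed at 90 nM, was prereduced with 400 uM NADPH (final) for 5 min at ~22 deg C, then incubated with compound 15 min before 400 uM selenite. A first-read NADPH fluorescence drop versus no-compound background flagged substrates.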
# USP1-UAF1 inh – inhibitors of human USP1/UAF1 deubiquitinase. AID 743255. recombinant USP1/UAF1, Ub-Rhodamine cleavage fluorescence. Potency, µM (top dose mostly 57.1 µM), for the others: at the highest dose activity change, negative = inhibition, hits mostly inhibitors. O94782. 390,000 compounds, 0.23% hits; note: potency is the fitted concentration of half-maximal effect; nearly all actives have a fitted effect of over 60% in size
# Target sequence (O94782 whole entry, looked up): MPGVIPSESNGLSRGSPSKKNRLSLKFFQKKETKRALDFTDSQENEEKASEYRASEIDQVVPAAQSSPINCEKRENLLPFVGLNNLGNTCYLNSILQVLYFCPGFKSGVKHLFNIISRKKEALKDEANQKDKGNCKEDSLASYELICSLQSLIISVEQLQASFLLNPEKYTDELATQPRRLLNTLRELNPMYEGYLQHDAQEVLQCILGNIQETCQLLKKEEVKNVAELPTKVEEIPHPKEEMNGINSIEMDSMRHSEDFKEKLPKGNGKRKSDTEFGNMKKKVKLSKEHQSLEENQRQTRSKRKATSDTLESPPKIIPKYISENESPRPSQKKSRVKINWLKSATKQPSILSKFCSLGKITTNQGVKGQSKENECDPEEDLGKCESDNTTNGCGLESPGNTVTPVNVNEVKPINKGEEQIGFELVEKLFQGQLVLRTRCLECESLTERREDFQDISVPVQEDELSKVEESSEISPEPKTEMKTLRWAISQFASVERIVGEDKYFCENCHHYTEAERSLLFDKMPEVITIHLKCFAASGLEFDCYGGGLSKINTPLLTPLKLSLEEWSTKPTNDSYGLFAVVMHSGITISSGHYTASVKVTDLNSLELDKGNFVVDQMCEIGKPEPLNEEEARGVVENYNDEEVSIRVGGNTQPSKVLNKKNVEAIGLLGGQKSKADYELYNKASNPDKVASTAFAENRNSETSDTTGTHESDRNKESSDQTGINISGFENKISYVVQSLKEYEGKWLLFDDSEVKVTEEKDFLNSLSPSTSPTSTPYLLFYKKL
#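 Step one: compound is pinned into 1nM USP1/UAF1 in HEPES pH 7.8 buffer with TCEP. Step two: 15 min room-temperature incubation. Step three: Ub-Rho (150nM final) starts cleavage, tracked by fluorescence over six one-minute reads.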
# Coupling enz – counter-screen for Giardia aldolase inhibitors: coupling enzyme system; 290,000 compounds, 0.67% hits; coupling enzyme system counterscreen, AmpLite Red fluorescence; activity change, negative = inhibition, % at 58.2 µM, hits read low; in the data active = activity change below about -30%
#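 Fluorescence at 525 nm excitation and 598 nm emission measured inhibition of the coupled detection system without aldolase. Compounds (at 57.5 uM final) were preincubated 10 min at room temperature with coupling enzyme reagent before a 20 min substrate/AmpLite Red step.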
# Active calls of the source: *; u = inconclusive; x = not tested or not shown; ! = not confirmed by another sample; [ ] = remark or other dose. Unless noted, calls come from the whole dose curve; as a rule, active = well fitted curve in the direction sought with a large enough effect; inconclusive = small, poorly fitted or top-dose-only effect, or another doubt; inactive = no such curve, though single readings can be large; an effect the other way counts as inactive or inconclusive. % is set by controls: 0 for no effect and ±100 for the full control effect.
SMILES,TrxR1 inh,GALK inh,TrxR1 substrate,USP1-UAF1 inh,Coupling enz
CC1(c2nnc(Cc3ccccc3)o2)CC(c2ccc(C#N)cc2)=NO1 (stereo not given),16µM*,x,6%,-10%,x
COc1cccc(CN2CCN(C3CCN(c4ccccc4C)CC3)CC2CCO)c1 (stereo not given),13%,2%,-2%,-12%,-2
O=C(CNC(=O)C1CCCCC1)OCC(=O)c1ccc([N+](=O)[O-])cc1,6%[0.0914 µM],x,8%[0.0914 µM],x,x
Cc1cc(C)c2cc(C)c(SCC(=O)NCc3ccco3)nc2c1,-13%,-3%,-4%,-11%,7
CNc1ccc(Br)cc(C(=O)/C=C/c2cccc(OC)c2OC)c1=O,-7%,0%,-7%,-11%,-32*
Cc1cnccn1,-11%,x,2%,x,x
Cc1cc(O)ccc1N/C=C1\CCCC1=O,u,3%,-10%,-15%,-44*
CC(C)(C)OC(=O)NCCCCC1=CC2=CC(=O)C(C)(OC(=O)C3CCCC3)C(=O)C2=CO1 (stereo not given),x,x,x,x,5
Cc1ccc2c(CN3CCCc4ccccc43)cc(=O)oc2c1C,u,-3%,-5%,-18%,-53*
COc1ccc(/C=C2\N=C3CCCCCN3C2=O)cc1OC,8%,-1%,-1%,-14%,-2
Cc1ccc2[nH]c(=O)c(C(c3nnnn3Cc3ccccc3)N3CCc4ccccc43)cc2c1 (stereo not given),u,4%,0%,u,-33*
CCc1cccc(CC)c1NC(=S)/C(=C(\[O-])c1ccc(Cl)s1)[n+]1ccccc1,14%,0%,-6%,-19%,0
CO[C@@H]1COC(=O)[C@@H](CCSC)NC(=O)C/C=C\[C@@H](C)COC(=O)[C@H](C)NC(=O)C/C=C\[C@H]1C,x,x,x,x,1
N#CC(C#N)=NNc1ccc(S(=O)(=O)N2CCCCC2)cc1,32µM*,-5%,-12%,-22%,18
O=C(NCCc1nc2ccccc2n1CCCOc1ccccc1)C1CCCCC1,12%[0.0914 µM],x,-5%,x,x
COc1cc(-c2ccc(N=Nc3ccc4c(S(=O)(=O)O)cc(S(=O)(=O)O)c(N)c4c3O)c(OC)c2)ccc1N=Nc1ccc2c(S(=O)(=O)O)cc(S(=O)(=O)O)c(N)c2c1O,x,x,x,x,-57*
Nc1nc(-c2ccco2)c(-c2ccco2)s1,50µM*,6%,2%,-17%,-10
Cc1cc(C(=O)CCl)c(C)n1CCc1ccc(F)cc1,u,1%,-12%[57.1 µM],-23%,-1
NNc1nncc2ccccc12,-5%[57.1 µM],x,u,x,-59*!
C=CCNc1oc(-c2cccc(F)c2)nc1C#N,7.1µM*,x,-1%,x,x
CC1(C)COC(c2ccc(F)c([N+](=O)[O-])c2)=N1,18µM*,0%,-9%,-14%,2
Cc1ccc(-c2ccc(C(=O)NCc3ccc(Cl)cc3)o2)c2ccccc12,32µM*,x,12%,-31%,-11
O=C(NC(=S)Nc1nc(-c2cccc([N+](=O)[O-])c2)cs1)c1ccccc1Cl,13%[57.1 µM],-1%,2%[57.1 µM],-9%,0
CCN(CC)c1ccc(/C=C/c2ccncc2)cc1,u,x,-27%,x,x
O=C(Nc1ccc2ccccc2c1)c1nc(S(=O)(=O)Cc2ccccc2F)ncc1Cl,10µM*,x,-5%,x,x
O=C(CCl)N(CCCNC(=O)C(F)(F)F)c1ccc([N+](=O)[O-])cc1,u,2%,16%[57.1 µM],-14%,1
O=[N+]([O-])c1ccc(Sc2ncccn2)c([N+](=O)[O-])c1,u,-2%,-9%[57.1 µM],0%,0

# From PubChem BioAssay
